Assay [1] is described as follows: BSK_BF4T_SRB: Viability Assessment in the BioMAP Diversity Plus: BF4T Assay (AID 2284274). Particulars: primary human bronchial epithelial cells with fibroblasts. The method in brief: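 Cytotoxicity measured as total protein: cells fixed with 10% TCA, stained with 0.1% SRB, read at 560 nm. Bronchial epithelial/dermal fibroblast co-culture, 24 h after dosing, with positive-direction fitting relative to DMSO.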

Read-out in assay [2]: urokinase Plasminogen Activator (uPA), PLAU (gene 5328)
As to the kind of experiment: BSK_BF4T_uPA: BioMAP Diversity Plus: BF4T Assay for urokinase Plasminogen Activator (uPA) Biomarker Activity (AID 2284275). Conditions: primary human bronchial epithelial cells with fibroblasts. An outline of the steps:
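uPA levels measured by ELISA at 24 hours in BF4T cultures (bronchial epithelial cells plus dermal fibroblasts) and compared with DMSO; cytotoxicity tracked in parallel cultures by sulforhodamine B staining.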

Read-out in assay [3]: Matrix Metallopeptidase 9 (MMP9), MMP9 (gene 4318)
As to the kind of experiment: BSK_BF4T_MMP9: BioMAP Diversity Plus: BF4T Assay for Matrix Metallopeptidase 9 (MMP9) Biomarker Activity (AID 2284276). Particulars: primary human bronchial epithelial cells with fibroblasts. An outline of the steps:
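MMP-9 levels were measured by ELISA after 24 h exposure of bronchial epithelial cell/dermal fibroblast co-cultures, with DMSO as baseline. Parallel cultures were stained with 0.1% SRB after TCA fixation, read at 560 nm, to flag overt cytotoxicity.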

Read-out in assay [4]: Intercellular Adhesion Molecule 1 (ICAM1), ICAM1 (gene 3383)
As to the kind of experiment: BSK_BE3C_ICAM1: BioMAP Diversity Plus: BE3C Assay for Intercellular Adhesion Molecule 1 (ICAM1) Biomarker Activity (AID 2284278).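 Further: cell-surface ICAM-1 protein level quantified by ELISA.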 Particulars: primary human bronchial epithelial cells. An outline of the steps:
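ICAM-1 quantified by ELISA and fitted against DMSO baseline, 24 h post-dosing in BE3C cultures of primary human lung bronchial epithelial cells. Cytotoxicity checked in parallel cultures by total protein SRB staining.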

Read-out in assay [5]: Interferon-inducible T-cell alpha chemoattractant (ITAC), CXCL11 (gene 6373)
As to the kind of experiment: BSK_BE3C_ITAC: BioMAP Diversity Plus: BE3C Assay for Interferon-inducible T-cell alpha chemoattractant (ITAC) Biomarker Activity (AID 2284279). Conditions: primary human bronchial epithelial cells. An outline of the steps: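 The assay measures I-TAC levels by ELISA in human primary bronchial epithelial cell cultures 24 hours after chemical treatment. Values reflect signal increase over the DMSO baseline.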

Read-out in assay [6]: Interleukin-8 (IL8), CXCL8 (gene 3576)
As to the kind of experiment: BSK_BE3C_IL8: BioMAP Diversity Plus: BE3C Assay for Interleukin-8 (IL8) Biomarker Activity (AID 2284280). Particulars: primary human bronchial epithelial cells. An outline of the steps:
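Dose human bronchial epithelial cells with chemical; incubate 24 h; quantify IL-8 by ELISA; fit response upward versus DMSO controls.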

Read-out in assay [7]: Epidermal growth factor receptor (EGFR), EGFR (gene 1956)
As to the kind of experiment: BSK_BE3C_EGFR: BioMAP Diversity Plus: BE3C Assay for Epidermal growth factor receptor (EGFR) Biomarker Activity (AID 2284281). Particulars: primary human bronchial epithelial cells. An outline of the steps: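 ELISA read-out of EGFR levels on human bronchial epithelial primary cells collected 24 h post-dosing. DMSO served as negative control and baseline for gain-of-signal fitting.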

Read-out in the next assay: KRT18 (gene 3875)
As to the kind of experiment: BSK_BE3C_Keratin818: BioMAP Diversity Plus: BE3C Assay for Keratin 818 Biomarker Activity (AID 2284282). Conditions: primary human bronchial epithelial cells. An outline of the steps: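 ELISA readout of Keratin 8/18 in human primary bronchial epithelial cultures after 24 h chemical exposure, DMSO baseline. Parallel SRB staining (0.1%, TCA-fixed, 560 nm) served as cytotoxicity check.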

Read-out in assay [8]: Matrix Metallopeptidase 9 (MMP9), MMP9 (gene 4318)
As to the kind of experiment: BSK_BE3C_MMP9: BioMAP Diversity Plus: BE3C Assay for Matrix Metallopeptidase 9 (MMP9) Biomarker Activity (AID 2284283). Particulars: primary human bronchial epithelial cells. An outline of the steps: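 Human primary bronchial epithelial cells exposed 24 h to compound. MMP9 quantified by ELISA. SRB total-protein staining of parallel cultures assesses cytotoxicity. Positive-direction fit relative to DMSO.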

Read-out in assay [9]: Plasminogen activator inhibitor-1 (PAI1), SERPINE1 (gene 5054)
As to the kind of experiment: BSK_CASM3C_PAI1: BioMAP Diversity Plus: CASM3C Assay for Plasminogen activator inhibitor-1 (PAI1) Biomarker Activity (AID 2284284).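 Further: PAI-1 protein level measured by ELISA 24 h after dosing.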 Particulars: primary human coronary artery smooth muscle cells.

Read-out in assay [10]: Monocyte Chemoattractant Protein-1 (MCP1), CCL2 (gene 6347)
As to the kind of experiment: BSK_hDFCGF_MCP1: BioMAP Diversity Plus: hDFCGF Assay for Monocyte Chemoattractant Protein-1 (MCP1) Biomarker Activity (AID 2284285). Particulars: primary human foreskin fibroblasts. The method in brief: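 MCP-1 ELISA readout was taken 24 hours after dosing primary human dermal fibroblasts in the hDFCGF system, with DMSO as baseline. Parallel sulforhodamine B staining of total protein tracked overt cytotoxicity.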

Read-out in assay [11]: Vascular cell adhesion molecule 1 (VCAM1), VCAM1 (gene 7412)
As to the kind of experiment: BSK_IMphg_VCAM1: BioMAP Diversity Plus: IMphg Assay for Vascular cell adhesion molecule 1 (VCAM1) Biomarker Activity (AID 2284286). Conditions: primary human endothelial cells with macrophages. The method in brief: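 ELISA read-out of VCAM-1 on venular endothelial cell/macrophage co-cultures at 24 h post-treatment, with DMSO as baseline and positive-direction fitting. Parallel sulforhodamine B total-protein staining (560 nm) served as the overt cytotoxicity measure.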

Read-out in assay [12]: Intercellular Adhesion Molecule 1 (ICAM1), ICAM1 (gene 3383)
As to the kind of experiment: BSK_hDFCGF_ICAM1: BioMAP Diversity Plus: hDFCGF Assay for Intercellular Adhesion Molecule 1 (ICAM1) Biomarker Activity (AID 2284287). Particulars: primary human foreskin fibroblasts. The method in brief: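 ICAM-1 ELISA readout 24 h after dosing, DMSO as baseline, in human dermal foreskin fibroblast cultures. Cytotoxicity checked in parallel wells by SRB staining (0.1% SRB, 10% TCA fixation, 560 nm).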

Read-out in another assay: CD40, CD40 (gene 958)
As to the kind of experiment: BSK_IMphg_CD40: BioMAP Diversity Plus: IMphg Assay for CD40 Biomarker Activity (AID 2284288). Conditions: primary human endothelial cells with macrophages. The method in brief:
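ELISA read-out of cell-surface CD40 at 24 h in human venular endothelial cell/macrophage co-cultures. Activity fitted in the positive direction against DMSO; parallel SRB staining (560 nm) gauges overt cytotoxicity.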

Read-out in assay [13]: TIMP metallopeptidase inhibitor 2 (TIMP2), TIMP2 (gene 7077)
As to the kind of experiment: BSK_hDFCGF_TIMP2: BioMAP Diversity Plus: hDFCGF Assay for TIMP metallopeptidase inhibitor 2 (TIMP2) Biomarker Activity (AID 2284289). Conditions: primary human foreskin fibroblasts. An outline of the steps:
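Primary human foreskin fibroblasts in the hDFCGF system, dosed for 24 h; TIMP-2 level measured by ELISA, fitted in the positive direction against DMSO; cytotoxicity checked in parallel by sulforhodamine B total protein staining.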

Read-out in assay [14]: Interleukin-1 alpha (IL1a), IL1A (gene 3552)
As to the kind of experiment: BSK_IMphg_IL1a: BioMAP Diversity Plus: IMphg Assay for Interleukin-1 alpha (IL1a) Biomarker Activity (AID 2284290). Particulars: primary human endothelial cells with macrophages. An outline of the steps:
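IL-1α is quantified by ELISA at 24 h in the endothelial/macrophage IMphg co-culture, with gain of signal fitted relative to DMSO. Parallel SRB total-protein staining flags overt toxicity.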

Read-out in assay [15]: E-selectin (Homo sapiens) (UniProt P16581)
As to the kind of experiment: BSK_IMphg_ESelectin: BioMAP Diversity Plus: IMphg Assay for Eselectin Biomarker Activity (AID 2284291). Conditions: primary human endothelial cells with macrophages. The method in brief: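 Analysed against DMSO baseline in the positive fitting direction, this endpoint is an ELISA read of E-selectin. It comes from human venular endothelial cells co-cultured with macrophages, sampled 24 h post-dose.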

“And” between values parts separate entries of the source, which are not always exact repeats. Identical values can stand only once. A structure can be active in one record and inactive in another. The source made the active and inactive calls. How the source made its calls: active means hit-call score of the fitted dose curve at least 0.9, where 1 is the maximum; inactive means score below 0.9.

Sequence of E-selectin (Homo sapiens) (P16581 whole entry, looked up): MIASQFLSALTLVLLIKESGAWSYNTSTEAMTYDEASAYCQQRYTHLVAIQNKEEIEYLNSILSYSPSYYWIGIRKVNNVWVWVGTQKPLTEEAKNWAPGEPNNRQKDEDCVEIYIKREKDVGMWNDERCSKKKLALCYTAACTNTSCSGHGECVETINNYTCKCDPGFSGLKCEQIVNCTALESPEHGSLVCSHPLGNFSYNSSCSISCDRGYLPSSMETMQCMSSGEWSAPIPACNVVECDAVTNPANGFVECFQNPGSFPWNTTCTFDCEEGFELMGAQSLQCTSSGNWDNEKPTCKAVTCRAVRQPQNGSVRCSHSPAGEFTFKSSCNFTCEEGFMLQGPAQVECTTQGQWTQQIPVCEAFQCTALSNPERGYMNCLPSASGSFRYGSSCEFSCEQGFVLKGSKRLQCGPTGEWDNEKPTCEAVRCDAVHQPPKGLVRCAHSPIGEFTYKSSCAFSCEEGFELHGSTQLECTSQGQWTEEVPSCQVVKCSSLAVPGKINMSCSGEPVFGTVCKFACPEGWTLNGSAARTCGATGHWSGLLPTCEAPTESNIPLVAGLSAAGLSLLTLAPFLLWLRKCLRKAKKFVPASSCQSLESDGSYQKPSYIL

Regarding `CN(C(=O)C(F)(F)C(F)(F)C(F)(F)F)[Si](C)(C)C`, the outcome in assay [1], in assay [2], in assay [3], in assay [4], in [5] and in assay [6] was inactive. The result (in [7]; with KRT18 (gene 3875); in assay [8]; in [9]; in assay [10]; in assay [11]) was inactive. The outcome is “inactive” in [12]; “inactive” with CD40, CD40 (gene 958); “inactive” in [13]; “inactive” in assay [14].

For the compound `O=C(O)CCC(F)(F)C(F)(F)C(F)(F)C(F)(F)C(F)(F)C(F)(F)C(F)(F)F`, the result in assay [1], in [2], in assay [3], in assay [4], in assay [6] and in [7] was inactive. Also, the result (with KRT18 (gene 3875); in [8]; in assay [9]; in assay [10]; in assay [11]; in assay [12]) was inactive. Besides, the outcome with CD40, CD40 (gene 958) is “inactive”; in [13], “inactive”; in [14] it was “inactive”. Besides, the AC50 – broadly, the concentration giving half of the maximal activity seen – in [5] was 3.43 µM (active) and 2.52 µM (active).

For `FC(F)(F)C(F)(F)C(F)(F)C(F)(F)C(F)(F)C(F)(F)CC[Si](Cl)(Cl)Cl`, the outcome in assay [1], in assay [2], in [3], in [4], in [5] and in assay [6] was inactive. Moreover, the result (in assay [7]; in the assay with KRT18 (gene 3875); in assay [8]; in [9]; in assay [10]; in [11]) was inactive. For the same compound, the outcome was “inactive” in assay [12]; “inactive” in the assay with CD40, CD40 (gene 958); “inactive” in [13]; “inactive” in assay [14]; “inactive” in assay [15]. Also, the values for the AC50 in [10] and in assay [13] were 39.3 nM (active) and 519 nM (active), respectively.

`NC(=O)C(F)(F)C(F)(F)C(F)(F)C(F)F`: the outcome in assay [1], in [2], in [3], in assay [4], in assay [5] and in assay [6] was inactive. The result (in assay [7]; with KRT18 (gene 3875); in assay [8]; in assay [9]; in [10]; in assay [11]) was inactive. The outcome in [12] is “inactive”; with CD40, CD40 (gene 958) it was “inactive”; in assay [13] it was “inactive”; in assay [14], “inactive”.

`O=C(O)CCC(F)(F)C(F)(F)C(F)(F)F`: the result in assay [1], in assay [2], in assay [3], in assay [4], in [5] and in assay [6] was inactive. Also, the result (in assay [7]; with KRT18 (gene 3875); in assay [8]; in assay [9]; in [10]; in assay [11]) was inactive. Moreover, the outcome in assay [12] was “inactive”; with CD40, CD40 (gene 958), “inactive”; in assay [13] it was “inactive”; in [14] it was “inactive”. Besides, the AC50 with CD40, CD40 (gene 958) was 220 nM (active).

As to `O=C(F)C1(F)C(F)(F)C(F)(F)C(F)(F)C(F)(F)C1(F)F`, the result in assay [1], in assay [2], in assay [3], in [4], in [5] and in assay [6] was inactive. Moreover, the outcome (in [7]; with KRT18 (gene 3875); in [8]; in [9]; in [10]; in assay [11]) was inactive. In addition, the outcome in assay [12] is “inactive”; in the assay with CD40, CD40 (gene 958), “inactive”; in assay [13], “inactive”; in [14], “inactive”.

The record behind these values is PubChem BioAssay (EPA / NIEHS).
